PubChem BioAssay (NCATS)
Records with an inconclusive call do not appear. Where a call stands in place of a potency, no number is given. A number with no mark means an inactive call. Active and inactive are the calls of the source. Calls follow the shape of the dose curve; as a rule, active = well fitted inhibition curve with a large enough effect; inconclusive = small, poorly fitted or top-dose-only effect; inactive = flat fitted curve, though single readings scatter.

Assay: P-glycoprotein substrates identified in KB-8-5-11 adenocarcinoma cell line, qHTS therapeutic library screen (AID 1346987); also: nearly all actives have a fitted effect of over 65% in size
Conditions: KB-8-5-11 (P-gp overexpressing) viability, CellTiter-Glo, 72 h; series mostly up to 44.5 µM
Text: The ATP-binding cassette transporters P-glycoprotein (P-gp) is known to limit brain penetration of many chemotherapy drugs. […] As such, we developed a high-throughput screen (HTS) to identify substrates of P-gp from a series of chemical libraries including the National Center for Advancing Translational Sciences Pharmaceutical Collection NPC, 2,816 compounds), testing a total of 10,804 compounds, most of which have known mechanisms of action. We used the CellTiter-Glo viability assay to test library compounds against the parental KB-3-1 human cervical adenocarcinoma cell line and the colchicine-selected sub-line KB-8-5-11 that over-expresses P-gp. KB-8-5-11 cells were also tested in the presence of a P-gp inhibitor (tariquidar) to assess reversability of transporter-mediated resistance. Of the tested compounds, a total of 90 P-gp substrates were identified including 55 newly identified P-gp substrates. Substrates were confirmed using an orthogonal killing assay against HEK-293 cells transfected with P-gp. As exemplars, we confirmed that […] (cyclin-dependent kinase inhibitor); AT9283, (Janus kinase 2/3 inhibitor); ispinesib (kinesin spindle protein inhibitor); gedatolisib (PKI-587, phosphoinositide 3-kinase/mammalian target of rampamycin inhibitor); GSK-690693 (AKT inhibitor); and KW-2478 (heat shock protein 90 inhibitor) were substrates , and direct ATPase stimulation was assessed. ABCG2 was also found to confer high levels of resistance to AT9283, GSK-690693 and gedatolisib, while ispinesib, AT7519 and KW-2478 were weaker substrates.
The HeLa derivative cell line, KB-3-1, and its colchicine-selected, P-gp-overexpressing subline, KB-8-5-11 were maintained in DMEM with 10% FCS and Pen/Strep with glutamine at 37 degree C in 5% CO2. For KB-8-5-11 cells, colchicine was added to the medium at a concentration of 100 ng/mL. HEK-293 cells transfected with empty vector (pcDNA) or vector containing human ABCB1 (MDR-19) or ABCG2 (R-5) have been described previously (Robey, Lin, Qiu, Chan & Bates, 2011) and were maintained in EMEM supplemented with 10% FCS, Pen/Strep and glutamine with 2 mg/ml G418 to select for the expression of the transporter. Cultures were confirmed to be free of mycoplasma infection using the MycoAlert Mycoplasma Detection Kit (Lonza, Walkersville, MD). For the screen, assay medium was identical to culture medium except for KB-8-5-11 where colchicine was excluded from the medium.
All cell lines were plated into 1536-well plates at 500 cells/well in 5 uL media. Compounds were then pinned in dose-response using a 1536-head pin tool (Kalypsis, San Diego, CA) and plates were incubated at 37 degree C in 5% CO2 for an additional 72 h. CellTiter-Glo reagent (Promega) was dispensed into the wells, incubated for 5 min and luminescence was read on a ViewLux instrument (Perkin-Elmer). Cytotoxic compounds were defined as those that yielded a curve class of -1.1, -1.2, -2.1, -2.2, -2.3, or -2.4, a maximum response of >50% and an AC50 of < 10 uM. Cherry-picked hits from screening analysis were tested with both the KB pair of cell lines, and the pcDNA (empty vector control) and MDR-19 (P-gp overexpressing) pair were tested, in the absence and presence of tariquidar.
Potency is read from the fitted curve at half-maximal effect.

| SMILES | Potency | activity change, negative = cytotoxicity |
| --- | --- | --- |
| O=C(Nc1ccc2[nH]ncc2c1)C1CCC1 | inactive |  |
| CC(C(=O)O)c1ccc(C(=O)c2cccs2)cc1 (stereo not given) | inactive |  |
| Cc1ccc(C(=O)c2ccc(CC(=O)O)n2C)cc1 | inactive |  |
| CCCSc1ccc2nc(NC(=O)OC)[nH]c2c1 | 0.556 µM (active) |  |
| NCCO | inactive |  |
| CC(C(=O)O)c1ccc2c(c1)[nH]c1ccc(Cl)cc12 (stereo not given) | inactive |  |
| CC1(C)[C@@H](O[C@H]2O[C@H](C(=O)O)[C@@H](O)[C@H](O)[C@H]2O[C@@H]2O[C@H](C(=O)O)[C@@H](O)[C@H](O)[C@H]2O)CC[C@]2(C)[C@H]3C(=O)C=C4[C@@H]5C[C@@](C)(C(=O)O)CC[C@]5(C)CC[C@@]4(C)[C@]3(C)CC[C@@H]12 | inactive |  |
| Cc1nc2ccccc2n1Cc1ccc(Cl)cc1 | 4.11 µM (active) |  |
| COc1cc(/C=C/C(=O)CC(=O)/C=C/c2ccc(O)c(OC)c2)ccc1O | inactive |  |
| CC[C@H]1OC(=O)[C@H](C)[C@@H](O[C@H]2C[C@@](C)(OC)[C@@H](O)[C@H](C)O2)[C@H](C)[C@@H](O[C@@H]2O[C@H](C)C[C@H](N(C)C)[C@H]2O)[C@](C)(O)C[C@@H](C)C(=O)[C@H](C)[C@@H](O)[C@]1(C)O | inactive |  |
| CC(C)Cc1ccc([C@H](C)C(=O)O)cc1 | inactive |  |
| CCN(CC)CCCCNc1ncc2cc(-c3c(Cl)cccc3Cl)c(NC(=O)NC(C)(C)C)nc2n1 | 16.4 µM (active) |  |
| C#C[C@]1(O)CC[C@H]2[C@@H]3CCc4cc(O)ccc4[C@H]3CC[C@@]21C | 6.51 µM (active) |  |
| C[N+](C)(C)CCOP(=O)(O)OP(=O)([O-])OC[C@H]1O[C@@H](n2ccc(N)nc2=O)[C@H](O)[C@@H]1O | inactive |  |
| C=CCCCCCCCCC(=O)O | inactive |  |
| CCC1C(=O)OCC1Cc1cncn1C (stereo not given) | inactive |  |
| O=C(O)CC1CC(c2ccccc2)=NO1 (stereo not given) | inactive |  |
| N=c1ccn2c(n1)O[C@H]1[C@H](O)[C@@H](CO)O[C@H]12 | inactive |  |
| C#CC1(O)CC[C@H]2[C@@H]3CCC4=CCCC[C@@H]4[C@H]3CC[C@@]21C (stereo not given in full) | inactive |  |
| COc1cc(CNC(=O)CCCC/C=C/C(C)C)ccc1O | inactive |  |

| SMILES | Potency | activity change, negative = cytotoxicity |
| --- | --- | --- |
| CN(C)c1ccc(C(=C2C=CC(=[N+](C)C)C=C2)c2ccccc2)cc1 | 23.1 µM (active) |  |
| CO[C@H]1C[C@@H]2CC[C@@H](C)[C@@](O)(O2)C(=O)C(=O)N2CCCC[C@H]2C(=O)O[C@H]([C@H](C)C[C@@H]2CC[C@@H](O)[C@H](OC)C2)CC(=O)[C@H](C)C=C(C)[C@@H](O)[C@@H](OC)C(=O)[C@H](C)C[C@H](C)/C=C/C=CC=C1C | inactive |  |
| S=c1[nH]c2ccccc2s1 | inactive |  |
| Nc1ccc(O)c([N+](=O)[O-])c1 | inactive |  |
| [O-][n+]1ccccc1SSc1cccc[n+]1[O-] | 7.31 µM (active) |  |
| CN(C)CCn1nnnc1SCC1=C(C(=O)O)N2C(=O)[C@@H](NC(=O)Cc3csc(N)n3)[C@H]2SC1 | inactive |  |
| CCNc1nc2c(ncn2[C@H]2C[C@H](O)[C@@H](CO)O2)c(=O)[nH]1 | inactive |  |
| CC(=O)O[C@H]1C[C@@]2(C)[C@@H](C[C@@H](O)[C@H]3[C@@]4(C)CC[C@@H](O)[C@@H](C)[C@@H]4CC[C@@]32C)/C1=C(\CCC=C(C)C)C(=O)O | inactive |  |
| COc1cccc2c1C(=O)c1c(O)c3c(c(O)c1C2=O)C[C@@](O)(C(=O)CO)C[C@@H]3O[C@H]1C[C@H](N)[C@H](O[C@@H]2CCCCO2)[C@H](C)O1 | inactive |  |
| O=C(OCc1ccccc1)c1ccccc1 | inactive |  |
| CC(N)C(=O)OC(C)(C)Cc1ccc(Cl)cc1 (stereo not given) | inactive |  |
| CC1(C)S[C@@H]2[C@H](NC(=O)[C@H](NC(=O)N3CCN(S(C)(=O)=O)C3=O)c3ccccc3)C(=O)N2[C@H]1C(=O)O | inactive |  |
| CC1(C)[C@@H](O)CC[C@]2(C)[C@H]3C(=O)C=C4[C@@H]5C[C@@](C)(C(=O)O)CC[C@]5(C)CC[C@@]4(C)[C@]3(C)CC[C@@H]12 | inactive |  |
| O=C(CS)Nc1ccccc1 | inactive |  |
| O=C(/C=C/c1ccccc1)NCCO | inactive |  |
| Cc1c(Nc2ncccc2C(=O)O)cccc1C(F)(F)F | inactive |  |
| O=[N+]([O-])c1ccc(CNc2nc(NCc3cccc(C(F)(F)F)c3)nc3nc[nH]c23)cc1 | inactive |  |
| O=C(O)Cc1cccc(-c2cc(CCCCCCc3ccc(O[C@H]4O[C@H](CO)[C@@H](O)[C@H](O)[C@@H]4O)c(-c4cccc(CC(=O)O)c4)c3)ccc2O[C@H]2O[C@H](CO)[C@@H](O)[C@H](O)[C@@H]2O)c1 |  | 3.65% [at 0.354 µM] |
| c1ccc2sc(SSc3nc4ccccc4s3)nc2c1 | inactive |  |
| CCOc1ccc2nc(S(N)(=O)=O)sc2c1 | inactive |  |
